Source: PubChem BioAssay (NCATS)
Values joined by “and” are separate entries in the source; they are usually repeats but may differ in a detail not shown here. Equal entries are not always repeated. Records with an inconclusive call do not appear. Values without a mark were called inactive. Active and inactive are the calls of the source. Calls come from the whole dose curve; as a rule, active = well fitted inhibition curve with a large enough effect; inconclusive = small, poorly fitted or top-dose-only effect; inactive = no such curve, though single readings can be large or run the other way.

Assay: Primary qHTS for inhibitors of nuclear receptor binding SET domain protein 2 (NSD2) in an RCH-ACV wild type WT cells (2C) (AID 1645877); note: nearly all actives have a fitted effect of over 70% in size
Conditions: RCH-ACV (leukaemia line) NSD2 WT (2C) viability, CellTiter-Glo, 72 h; series mostly up to 44.9 µM; activity change, negative = cell killing: at the top concentration
% is set by controls: 0 for no effect and ±100 for the full control effect; potency is the fitted concentration of half-maximal effect.

SMILES	Potency	activity change, negative = cell killing	outcome
O=C1NCCN1CCN1CCC(c2cn(-c3ccc(F)cc3)c3ccc(Cl)cc23)CC1	2.11 µM (active)		
Cn1cc(S(C)=O)c(=O)c2ccc(F)cc21 (configuration not stated)		-0.903%	
CC(C)Cc1ccc(C(C)C(=O)OCc2ccccn2)cc1 (configuration not stated)		4.13%	
O=C1CC2(CCCC2)CC(=O)N1			inactive
COc1ccc(CCC(C)=O)cc1		3.66%	
CN1CCC(Nc2ncc3ncnc(Nc4ccc(F)c(Cl)c4)c3n2)CC1	11.9 µM (active)		
COc1ccccc1N1CCN(CCN2C(=O)CC3(CCCC3)CC2=O)CC1		0.909%	
CCCCC/C=C\C/C=C\CCCCCCCC(=O)NC(C)c1ccccc1 (configuration not stated)	16.8 µM (active)		
O=C1[C@@H]2[C@H]3CC[C@H](C3)[C@@H]2C(=O)N1CCCCN1CCN(c2ncccn2)CC1			inactive
O=C(O)c1cn(C2CC2)c2cc(Cl)c(F)cc2c1=O			inactive
O=C(O)CCCC[C@@H]1SC[C@@H]2NC(=O)N[C@@H]21		5.54%	
C[C@H]1C[C@@H]2[C@H]([C@@H](O)C[C@@]3(C)[C@H]2CC[C@]3(O)C(=O)CO)[C@@]2(C)C=CC(=O)C=C12	26.6 nM (active) and 74.2 nM (active)		
CN(C)CCCOC1(Cc2ccccc2)CCCCCC1		-19.4%	
Cc1cccc(C)c1NC(=O)c1ccc(N)cc1		-5.01%	
NC(=O)C1(N2CCCCC2)CCN(CCCN2c3ccccc3CCc3ccc(Cl)cc32)CC1	8.41 µM (active)		
CC(C)C(=O)OCc1cccc(OC(=O)[C@@H]2N3C(=O)[C@@H](NC(=O)Cc4ccccc4)[C@H]3SC2(C)C)c1		-27.6%	
CC(C)CCCC(C)NCCC(C)C (configuration not stated)		-4.87%	
CCN(CC)CCOc1ccc(/C(=C(\Cl)c2ccccc2)c2ccccc2)cc1	11.9 µM (active) and 5.25 µM (active)		
Cc1onc(-c2c(Cl)cccc2Cl)c1C(=O)Cl		7.45%	

SMILES	Potency	activity change, negative = cell killing	outcome
COc1cc(NS(=O)(=O)c2ccc(N)cc2)nc(C)n1			inactive
CCOc1ccc(NS(=O)(=O)c2ccc(N)cc2)nn1		-0.165%	
CC(C)(C)C(O)/C=C/c1ccc2c(c1)OCO2 (configuration not stated)		-9.51%	
CCCCC(O)/C=C(C)/C=C/C=C/C(=O)N1CCCC1=O (configuration not stated)		6.71%	
Nc1cc(C(F)(F)F)ccc1S	15 µM (active)		
O=C(O)c1ccc(OCCN2CCCCC2)cc1		5.23%	
CN1C(=O)c2ccccc2C1=O		1.1% [at 91.9 µM]	
COc1cc2c(cc1OC)C(=O)CC2		-26.5%	
COC(=O)c1cc(Cl)ccc1NS(=O)(=O)C(F)(F)F		6.22%	
Cc1coc2ccccc2c1=O			inactive
CCOC(=O)CN1CCCC1=O		1.63%	
C[C@H](N)C(=O)N[C@@H](C)C(=O)NC1[C@H]2CN(c3nc4c(cc3F)c(=O)c(C(=O)O)cn4-c3ccc(F)cc3F)C[C@@H]12 (some centres not stated)	6.68 µM (active)		
CC(C)(C)C(=O)OCOC(=O)C1N2C(=O)CC2S(=O)(=O)C1(C)C (configuration not stated)		-2.82%	
CCOC(=O)C(=O)c1csc(NC=O)n1			inactive
CC(=O)Nc1ccn(C2COC(COC(=O)c3ccccc3)O2)c(=O)n1 (configuration not stated)	5.31 µM (active)		
CCCc1c2oc(C(=O)O)cc(=O)c2cc2c(=O)cc(C(=O)O)n(CC)c12		1.78%	
CCOc1c(N2CCOCC2)cnn(C)c1=O		-1.79%	
O=C(OCCN1CCOCC1)c1cccnc1Nc1cccc(C(F)(F)F)c1		-17.2%	
